Assay results: PubChem BioAssay AID2165 (The Scripps Research Institute Molecular Screening Center, 2009)
The source made the active and inactive calls. Rule as the data show it: active = IC50 below about 9 µM; inactive = the rest.

These compounds were tested on Ba/F3 Cytotoxicity (assay: JAK2V617F project follow-up: kinase, reporter, cytotoxicity – HEL and Ba/F3 cells, late-stage follow-up (AID 2165)). Details: JAK2V617F panel: kinase, IRF1 reporter.

SMILES	IC50
COc1cc2ncnc(Nc3ccc(F)c(F)c3)c2cc1OC	> 40 µM (inactive)
c1ccc(Nc2ncnc3ccccc23)cc1	> 40 µM (inactive)
COc1ccc(C)cc1NC(=O)Nc1ccc(Br)cn1	> 40 µM (inactive)
CC(C)c1cc(C=C(C#N)C(=O)NCCCc2ccccc2)cc(C(C)C)c1O	4.29 µM (active)
N#CC(=Cc1ccc(O)c(O)c1)C(=S)NCc1ccccc1	1.09 µM (active)
COCCOc1cc2ncnc(Nc3cccc(C#Cc4ccc(O)cc4)c3)c2cc1OCCOC	3.68 µM (active)
COc1cc2ncnc(Nc3ccccc3)c2cc1OC	> 40 µM (inactive)
Cc1cc2ncc(-c3ccc(O)c(O)c3)nc2cc1C	0.36 µM (active)
COc1cc2ncnc(NC3CCCCC3)c2cc1OC	> 40 µM (inactive)
Cc1cccc(OCC(=O)Nc2ccc(O)cc2)c1	6.62 µM (active)
Cc1[nH]c(=O)c(C(=O)C=Cc2ccc(Cl)cc2Cl)c2c1CCCC2	1.45 µM (active)
O=C(C=Cc1ccccc1F)c1c(-c2ccccc2)c2ccccc2[nH]c1=O	0.37 µM (active)
Cc1nnc(NC(=O)COc2ccccc2)s1	> 40 µM (inactive)
Cc1ccc(O)c(NC(=O)COc2ccc(F)cc2)c1	0.0825 µM (active)
Cc1ccc(O)c(NC(=O)COc2ccc(I)cc2)c1	0.0269 µM (active)
Cc1[nH]c(=O)c(C(=O)C=Cc2ccc(Br)cc2)c2c1CCCC2	2.57 µM (active)
CCC(C)c1ccc(OCC(=O)Nc2cc(C)ccc2O)cc1 (configuration not stated)	6.47 µM (active)
COc1cc2ncnc(Sc3ccc(Cl)cc3)c2cc1OC	> 40 µM (inactive)
COc1cc2ncnc(Nc3ccc(OC(F)(F)F)cc3)c2cc1OC	> 40 µM (inactive)

SMILES	IC50
COc1ccc(OCC(=O)Nc2cc(C)ccc2O)cc1	2.01 µM (active)
COc1cc(C=C(C#N)C(N)=O)cc(CSc2ccccc2)c1O	> 40 µM (inactive)
Cc1ccc(C=CC(=O)c2c3c(c(C)[nH]c2=O)CCCC3)cc1	3.34 µM (active)
Clc1cccc(Nc2ncnc3ccccc23)c1	> 40 µM (inactive)
Cc1ccc(O)c(NC(=O)COc2ccc(Br)cc2)c1	2.43 µM (active)
Cc1cccc(OCC(=O)Nc2ccccc2F)c1	> 40 µM (inactive)
COc1ccccc1/C=C/C(=O)c1c2c(c(C)[nH]c1=O)CCCC2	1.06 µM (active)
COc1cc(/C=C(\C#N)C(N)=O)cc(CSc2nc3ccccc3s2)c1O	7.61 µM (active)
COc1cc2ncc(-c3ccccc3)nc2cc1OC	> 40 µM (inactive)
Cc1[nH]c(=O)c(C(=O)/C=C/c2ccccc2F)c2c1CCCC2	0.43 µM (active)
Cc1ccc(O)c(NC(=O)COc2cccc3ccccc23)c1	1.95 µM (active)
COc1cc2ncnc(Nc3ccc(O)c(Br)c3)c2cc1OC	3.64 µM (active)
Cc1[nH]c(=O)c(C(=O)C=Cc2ccccc2Cl)c2c1CCCC2	0.16 µM (active)
COc1ccc(Cl)cc1NC(=O)NC(C)c1ccncc1 (configuration not stated)	> 40 µM (inactive)
COc1ccccc1OCC(=O)Nc1cc(C)ccc1O	0.018 µM (active)
Cc1ccc(O)c(NC(=O)COc2ccc(Cl)cc2)c1	1.39 µM (active)
N#Cc1ccccc1NC(=O)COc1ccc2c(c1)OCO2	> 40 µM (inactive)
N#C/C(=C\c1ccc(O)c(O)c1)C(=O)NCCc1ccccc1	0.3 µM (active)
